# Data from ChEMBL document CHEMBL3988442, “University of Dundee, Small-Polar-MMV Screening Library” (2021).
# Molecular target: T1, Aspartate--tRNA(Asp/Asn) ligase (Mycobacterium tuberculosis (strain ATCC 25618 / H37Rv)) (UniProt P9WFW3); also: in the data most compounds retested in dose-response had high values
# T1 sequence (whole entry): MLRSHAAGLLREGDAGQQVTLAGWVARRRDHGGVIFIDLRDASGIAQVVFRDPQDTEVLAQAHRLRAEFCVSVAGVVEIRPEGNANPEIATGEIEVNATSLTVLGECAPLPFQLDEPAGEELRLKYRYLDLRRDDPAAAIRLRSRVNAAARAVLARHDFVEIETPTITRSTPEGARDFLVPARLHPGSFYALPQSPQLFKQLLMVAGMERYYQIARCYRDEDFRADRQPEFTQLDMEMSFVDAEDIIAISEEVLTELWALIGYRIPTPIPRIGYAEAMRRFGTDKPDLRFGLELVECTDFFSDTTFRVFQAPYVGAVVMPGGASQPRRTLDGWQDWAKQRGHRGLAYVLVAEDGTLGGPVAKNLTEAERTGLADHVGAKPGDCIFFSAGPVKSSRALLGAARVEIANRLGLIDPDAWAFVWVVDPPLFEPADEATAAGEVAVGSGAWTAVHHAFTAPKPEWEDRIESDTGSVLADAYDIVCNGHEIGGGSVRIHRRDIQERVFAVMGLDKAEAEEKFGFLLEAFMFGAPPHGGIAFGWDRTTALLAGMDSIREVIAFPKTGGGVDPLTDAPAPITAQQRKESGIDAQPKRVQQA
# Test: Assay for Asp RNA synthetase-1 from Mycobacterium tuberculosis
# Type: functional
# Parameters: scale not given: direction of the effect not stated beside the values
# Settings: 30 µM
row,SMILES,Percent Effect [%]
1,CCCN1CCN(C(=O)c2cnccn2)[C@H]2CS(=O)(=O)C[C@H]21,-3.33
2,O=c1c2ccccc2nc2n1C(CSc1ccc(Cl)cc1Cl)CN2 (stereo not drawn),4.53
3,CC(C)c1nnc2n1CCN(C(=O)c1ccc(OCC(N)=O)cc1)C2,-5.82
4,COc1cc(N2C[C@@H]3COC[C@]3(COc3cccnc3)C2)ncn1,-3.68
5,O=C(CCc1nc2cccnc2[nH]1)Nc1cccnc1,-1.77
6,Cc1nc(C)n(CC2CCCN2CC(=O)Nc2cc(C(C)C)no2)n1 (stereo not drawn),3.17
7,Cc1ccc(N2CC[C@H](OCC3CC3)[C@@H]2Cc2cnn(C)c2)nn1,2.69
8,Cc1cccnc1C(=O)N1CCCCC1c1[nH]ncc1S(C)(=O)=O (stereo not drawn),5.01
9,CCc1nc(CN2CCN(C(=O)COCc3ccccc3)CC2)no1,-1.88
10,O=C(NCc1ccco1)[C@@]12CCO[C@@H]1CCN(CCN1CCCC1)C2,1.05
11,COc1ccccc1OCCC(=O)N1CCCC1Cn1cc(C)cn1 (stereo not drawn),-0.922
12,COc1ncccc1C(=O)N1CCCC(c2cc(C)[nH]n2)C1 (stereo not drawn),-4.25
13,Cc1cccc(S(=O)(=O)NCC(C)N2CCN(C)CC2)c1Cl (stereo not drawn),1.52
14,CCCc1n[nH]cc1C(=O)N1CCC(c2nccn2CCOC)CC1,-6.36
15,Cn1ccnc1CN1CCOCC(Cc2ccccn2)C1 (stereo not drawn),-1.22
16,COCC(=O)N1CCC[C@]2(C(=O)N(C)C)CN(c3ccccn3)C[C@@H]2C1,-2.71
17,COc1ccc(C2Nc3ccccc3C3=NCCCN32)cc1OC (stereo not drawn),3.81
18,O=C(NCc1ccoc1)NC1CCCN(c2ncccn2)C1 (stereo not drawn),-2.64
19,CCOc1ncccc1C(=O)N(C)Cc1ncc(C)c(OC)c1C,-0.375
20,CCc1cc(C(=O)N2CCC(Nc3ccc(C)nn3)CC2)sc1C,-2.1

# Molecular target: Shiga toxin 2 (Escherichia coli O157:H7) (UniProt P09385+P09386)
# Test: E. coli 0.157:H7 Shiga Toxin SOP - stx2 screening assay
# Type: functional
# Parameters: scale not given: direction of the effect not stated beside the values
# Settings: 30 µM
row,SMILES,Percent Effect [%]
1,CC(NC(=O)NCCCN(C)C)c1ccc2c(c1)CCC(=O)N2 (stereo not drawn),7.67
2,COc1ncc(C2(O)CCN(Cc3c(F)cccc3F)CC2)c(OC)n1,71.8
3,CNC(=O)[C@@]12CCO[C@@H]1CCN(S(=O)(=O)c1cccnc1)C2,7.61
4,CN(Cc1ncc(-c2ccccc2)o1)CC1CCCN1c1cccnn1 (stereo not drawn),5.15
5,O=C(NC1=NCCCN1c1ccc(Cl)cc1)c1cccc(Cl)c1,-69.6
6,Cc1nc(COC[C@@H]2CCC[C@@]23CNCCO3)cs1,-7.74
7,CN(Cc1ccsc1)C(=O)CS(=O)(=O)Cc1ccc(Cl)c(Cl)c1,41.2
8,COc1cccc(CNc2cnn(C)c(=O)c2Cl)c1,11.4
9,CCCc1cc(C(=O)N2CCOC(c3nc(-c4cccs4)no3)C2)no1 (stereo not drawn),-10.2
10,Cc1csc(CCCNC(=O)[C@H]2CNC[C@@H](C(=O)N3CCCC3)C2)n1,-2.63
11,O=C(N1CCOCC1)N1CCc2ncnc(NC3CC3)c2CC1,-39.4
12,CC(C)N1CCn2c(nc3cc(C(N)=O)ccc32)C1,-34
13,c1csc(-c2nc(CN3CCOC(Cn4cccn4)C3)co2)c1 (stereo not drawn),13.2
14,CCc1ccc(CN2CCC3(CC2)CC(N2CCN(C)CC2)CO3)cc1 (stereo not drawn),1.21
15,CC(C)n1ccc(-c2cc(C(=O)N3CCCC3)c3ccccn23)n1,-41.4
16,CCN1CCC(CNCc2cc(OC)ccc2OC)C1 (stereo not drawn),-21.3
17,CN(C)CC1CN(c2ncnc3[nH]ccc23)CCO1 (stereo not drawn),-33.5

row,SMILES,Percent Effect [%]
1,O=C(CC1CN(Cc2ccccc2)CCO1)Nc1ccccc1F (stereo not drawn),-0.0564
2,Cc1nn(C)c(C)c1CNCc1ccc(N2CCOCC2)nc1,-24.1
3,CCC(=O)N1CCC(c2nnc(Cn3cncn3)n2C2CC2)CC1,-2.15
4,CCCN1CCN(C(=O)c2cnccn2)[C@H]2CS(=O)(=O)C[C@H]21,-11.3
5,O=c1c2ccccc2nc2n1C(CSc1ccc(Cl)cc1Cl)CN2 (stereo not drawn),9.69
6,CC(C)c1nnc2n1CCN(C(=O)c1ccc(OCC(N)=O)cc1)C2,-6.36
7,COc1cc(N2C[C@@H]3COC[C@]3(COc3cccnc3)C2)ncn1,-5.75
8,O=C(CCc1nc2cccnc2[nH]1)Nc1cccnc1,-77.4
9,Cc1nc(C)n(CC2CCCN2CC(=O)Nc2cc(C(C)C)no2)n1 (stereo not drawn),27.8
10,Cc1ccc(N2CC[C@H](OCC3CC3)[C@@H]2Cc2cnn(C)c2)nn1,-6.34
11,Cc1cccnc1C(=O)N1CCCCC1c1[nH]ncc1S(C)(=O)=O (stereo not drawn),6.84
12,CCc1nc(CN2CCN(C(=O)COCc3ccccc3)CC2)no1,2.35
13,O=C(NCc1ccco1)[C@@]12CCO[C@@H]1CCN(CCN1CCCC1)C2,-24.8
14,COc1ccccc1OCCC(=O)N1CCCC1Cn1cc(C)cn1 (stereo not drawn),29.9
15,COc1ncccc1C(=O)N1CCCC(c2cc(C)[nH]n2)C1 (stereo not drawn),5.54
16,Cc1cccc(S(=O)(=O)NCC(C)N2CCN(C)CC2)c1Cl (stereo not drawn),-12.1
